Data on 4 compounds can be found in PubChem BioAssay (NCI).

The panel holds about 79,000 compounds, 15% with a hit somewhere; the sample as a whole holds those more often. Unmarked numbers belong to inactive results. Active and inactive are the calls of the source. No stated cut-off is given here; in the data, active means growth inhibition above about 70%; inactive means the rest.

Experiment [1] can be described thus: NCI Yeast Anticancer Drug Screen. Data for the rad50 strain (AID 155).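 Further: 0% = growth of vehicle-only cultures of the same strain.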 The note with it: S. cerevisiae rad50 strain growth inhibition, hits give high values. In a few lines: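 Vehicle-treated cultures provide the reference for the growth inhibition reported for compound-exposed, repair-deficient yeast.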
The nature of experiment [2]: NCI Yeast Anticancer Drug Screen. Data for the mec2-1 strain (AID 157). The note with it: S. cerevisiae mec2-1 strain, hits give high values. The gist of the method: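 Compounds were applied to mec2-1 yeast cells. Their growth was then compared with that of vehicle-treated cultures to give growth inhibition.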
The nature of experiment [3]: NCI Yeast Anticancer Drug Screen. Data for the sgs1 mgt1 strain (AID 161).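 Further: 0% = growth of cultures given vehicle only.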 The note with it: S. cerevisiae sgs1 mgt1 strain, hits give high values. In a few lines:
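This yeast growth screen uses a strain with defined DNA-repair lesions; compound-treated growth is compared with vehicle-treated growth.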

A short description of experiment [4]: NCI Yeast Anticancer Drug Screen. Data for the cln2 rad14 strain (AID 165).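 Further: 0% = growth equal to vehicle treated cultures.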 The conditions noted are these: S. cerevisiae cln2 rad14 strain, hits give high values. In a few lines:
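Strain: cln2 rad14 yeast, altered in cell cycle control and DNA damage repair. Read-out: growth inhibition vs vehicle.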

The nature of experiment [5]: NCI Yeast Anticancer Drug Screen. Data for the bub3 strain (AID 167). The conditions noted are these: S. cerevisiae bub3 mutant strain, hits give high values. The gist of the method:
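Mutant yeast screening strain plus compound; vehicle-treated cultures serve as the 0% inhibition reference.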

Experiment [6] in a line: NCI Yeast Anticancer Drug Screen. Data for the mlh1 rad18 strain (AID 175). The conditions noted are these: S. cerevisiae mlh1 rad18 strain growth inhibition, hits give high values. The gist of the method:
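A repair-deficient yeast strain is exposed to test compound, and growth is scored relative to vehicle-treated controls.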

The mark [7] stands for this setting: at 5.0 µM (retest, dose inferred, filed as 0.5).
[8] abbreviates: at 50.0 µM (retest, dose inferred, filed as 5.0).

On to `O=C1c2ccccc2CCC1C(O)(C(F)(F)F)C(F)(F)F` (configuration not stated), for which the growth inhibition in experiment [1] (setting [7]) is 19%; in experiment [1] (setting [8]), 13%; in experiment [1] (at 50.0 µM), -5.3%; in experiment [2] (setting [7]) it was 16%; in experiment [2] (setting [8]) it was 7%; in experiment [2] (at 50.0 µM), -3.6%. In addition, the growth inhibition was 22% in experiment [3] (setting [7]); 7% in experiment [3] (setting [8]); -35.8% in experiment [3] (at 50.0 µM); 4% in experiment [4] (setting [7]); 11% in experiment [4] (setting [8]); 10.9% in experiment [4] (at 50.0 µM). Besides, the growth inhibition in experiment [5] (setting [7]) is -12%; in experiment [5] (setting [8]), 1%; in experiment [5] (at 50.0 µM), 31.6%; in experiment [6] (setting [7]) it was 22%; in experiment [6] (setting [8]) it was 20%; in experiment [6] (at 50.0 µM) it was -11.3%.
In the case of `C1CCC(C2=NC3CCCCC3SC2)CC1` (configuration not stated), the growth inhibition in experiment [1] (setting [7]) was 5%; in experiment [1] (setting [8]), 98% (active); in experiment [1] (at 50.0 µM), 92.2% (active); in experiment [2] (setting [7]), -16%; in experiment [2] (setting [8]) it was 99% (active); in experiment [2] (at 50.0 µM) it was 93.5% (active). The growth inhibition in experiment [3] (setting [7]) was 5%; in experiment [3] (setting [8]), 86% (active); in experiment [3] (at 50.0 µM), 93.9% (active); in experiment [4] (setting [7]), 10%; in experiment [4] (setting [8]), 96% (active); in experiment [4] (at 50.0 µM) it was 90.1% (active). The growth inhibition in experiment [5] (setting [7]) is 6%; in experiment [5] (setting [8]) it was 98% (active); in experiment [5] (at 50.0 µM), 92.1% (active); in experiment [6] (setting [7]), -20%; in experiment [6] (setting [8]) it was 98% (active); in experiment [6] (at 50.0 µM) it was 91.2% (active).
Take `Cc1nc2ccc(N=Nc3c(O)ccc4ccccc34)cc2[nH]1`: the growth inhibition was -6% in experiment [1] (setting [7]); 30% in experiment [1] (setting [8]); 85.3% (active) in experiment [1] (at 50.0 µM); -7% in experiment [2] (setting [7]); 20% in experiment [2] (setting [8]); 77.1% (active) in experiment [2] (at 50.0 µM). Besides, the growth inhibition was 11% in experiment [3] (setting [7]); 35% in experiment [3] (setting [8]); 91.7% (active) in experiment [3] (at 50.0 µM); -12% in experiment [4] (setting [7]); 17% in experiment [4] (setting [8]); 72.3% (active) in experiment [4] (at 50.0 µM). For the same compound, the growth inhibition in experiment [5] (setting [7]) was -4%; in experiment [5] (setting [8]), 77% (active); in experiment [5] (at 50.0 µM), 86.2% (active); in experiment [6] (setting [7]), -33%; in experiment [6] (setting [8]), 66%; in experiment [6] (at 50.0 µM) it was 82.5% (active).
For `CC12CCC(O)CC1=CCC1C2CCC2(C)/C(=C\C#N)CCC12` (configuration not stated), the growth inhibition was -6% in experiment [1] (setting [7]); 53% in experiment [1] (setting [8]); 69.2% in experiment [1] (at 50.0 µM); 5% in experiment [2] (setting [7]); 78% (active) in experiment [2] (setting [8]); 9.9% in experiment [2] (at 50.0 µM). The growth inhibition in experiment [3] (setting [7]) is 11%; in experiment [3] (setting [8]), 90% (active); in experiment [3] (at 50.0 µM), 52.3%; in experiment [4] (setting [7]), 2%; in experiment [4] (setting [8]) it was 81% (active); in experiment [4] (at 50.0 µM), -1.95%. The growth inhibition in experiment [5] (setting [7]) was 2%; in experiment [5] (setting [8]), 87% (active); in experiment [5] (at 50.0 µM) it was 31.3%; in experiment [6] (setting [7]), -8%; in experiment [6] (setting [8]), 97% (active); in experiment [6] (at 50.0 µM) it was 73.9% (active).
